# pKd: −log10 of the molar value.
# Legend:
# AAK1 = details: concentration: 1 μM, replicates: in singlicate; n = 1
# ABL1-nonphosphorylated = details: concentration: 1 μM, replicates: in singlicate; n = 1
# ABL1-phosphorylated = details: concentration: 1 μM, replicates: in singlicate; n = 1
# ABL2 = details: concentration: 1 μM, replicates: in singlicate; n = 1
# ACVR1B = details: concentration: 1 μM, replicates: in singlicate; n = 1
# p38-alpha = system: T1, p38-alpha;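 note: kd values determined as follow-up on hits from a single-replicate KINOMEscan panel screen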
# T1 construct: gene MAPK14
# 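Throughout, for %Inh: KINOMEscan kinase panel screen.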
SMILES,%Inh (AAK1) [%],%Inh (ABL1-nonphosphorylated) [%],%Inh (ABL1-phosphorylated) [%],%Inh (ABL2) [%],%Inh (ACVR1B) [%],pKd (p38-alpha)
COc1ccc(CSc2nnc(-c3ccc4c(c3)CCO4)o2)cc1,8,28,0,8,0,
CNCc1ccc2nc(NC(=O)c3ccc(C(C)(C)C)cc3)cn2c1,0,13,12,1,0,< 5.00
COc1ccc(Nc2nccc(N3CCC(NC(=O)c4cc5ccccc5s4)C3)n2)cc1 (centres unmarked) [GSK1379738],73,0,0,1,0,
CN1c2ccc(-c3ccc(C(N)=O)cc3)cc2-c2[nH]ncc2S1(=O)=O,39,36,9,0,3,
O=C(Nc1n[nH]c2nc(-c3cccs3)c(Br)cc12)C1CCCC1 [SB-743341],0,48,19,5,17,
O=C1NC(=O)C(c2ccc(Cl)cc2)=C1Nc1cccc(Cl)c1 [SB-317651],0,47,0,0,0,
Cn1cnc2c(N)ncnc21 [SKF-97623],0,21,0,2,0,
CNc1nc(-c2ccc3c(N)n[nH]c3c2)cc(N2C[C@@H](C(=O)NC3CCCCC3)OC[C@H]2C)n1 [GSK2375584],40,6,0,3,0,
CC(=O)c1c(C)c2cnc(Nc3ccc(N4CCNCC4)cn3)nc2n(C2CCCC2)c1=O,0,28,0,0,0,
O=c1cc(N2CCOCC2)nc2n(Cc3ccccc3F)ccn12 [GSK2297428],5,0,0,8,0,
CCn1c(-c2ccccc2)nc2cnccc21 [SB-733416],0,0,13,5,0,
NS(=O)(=O)c1cccc(N/C=C2\C(=O)Nc3ccc(S(=O)(=O)Cc4c(Cl)cccc4Cl)cc32)c1 [GSK398099],31,0,0,14,0,
COC(=O)C(NC(=O)NC1CCN(c2ccnc(Nc3ccc(F)cc3)n2)C1)c1ccccc1 (centres unmarked) [GSK1379712],5,0,0,0,0,
COc1ccc(Nc2nccc(N3CCC(NC(=O)C(C)c4ccc(Cl)cc4)CC3)n2)cc1 (centres unmarked) [GSK1379812],23,4,0,28,0,
Cc1ccc(NC(=O)c2ccc(Cl)cc2)cc1-c1ccc(C(=O)Nc2ccncc2)cc1 [GSK1398467],8,0,0,20,0,
Nc1ncnc2occ(-c3ccc4c(c3)CCN4C(=O)Cc3cc(F)ccc3F)c12 [GSK2645446],53,27,3,13,0,
CNc1cc(-c2ccc3c(N)n[nH]c3c2)nc(N)n1 [GSK2224810],64,0,0,0,21,
Cc1nccc(-c2c(-c3ccc(F)cc3)ncn2CCCN2CCOCC2)n1.Cl [SB-282975],0,26,0,22,36,
CC(C)c1cc(-c2ccc3c(N)n[nH]c3c2)nc(N)n1 [GSK2250882],53,0,0,13,0,
CCn1c(-c2c(N)noc2C)nc2cnccc21 [SB-737856],0,0,13,13,0,

SMILES,%Inh (AAK1) [%],%Inh (ABL1-nonphosphorylated) [%],%Inh (ABL1-phosphorylated) [%],%Inh (ABL2) [%],%Inh (ACVR1B) [%],pKd (p38-alpha)
COc1ccc(Nc2nccc(-c3ccc(NC(=O)c4cc5cc(F)ccc5[nH]4)cc3)n2)cc1 [GSK1229496],65,0,0,0,23,
CC(C)c1ccc(O)cc1Nc1ccnc2ccc(C(F)(F)F)cc12 [GW482059],0,0,0,3,0,
Cc1cnc(N)c(/C=C/c2cncc(C(=O)NCCc3ccc(Cl)cc3Cl)c2)c1.Cl [GSK190937],19,39,0,11,0,
O=C(Nc1n[nH]c2nc(-c3ccco3)c(Br)cc12)C1CCN(Cc2ccccc2)C1.O=C(O)[C@H](O)[C@@H](O)C(=O)O (centres unmarked) [SB-742034],29,33,23,4,20,
CS(=O)(=O)CCNCc1nc(-c2ccc3ncnc(Nc4ccc5c(cnn5Cc5ccccc5)c4)c3c2)cs1.Cl.Cl [GW569716],0,68,0,13,0,
COC(=O)c1cccc(NC(=O)NC2CCN(c3ccnc(Nc4ccc(F)cc4)n3)C2)c1 (centres unmarked) [GSK1379725],0,0,0,5,0,
Cn1cncc1-c1cc2c(Nc3ccc(OCc4ccccc4)cc3)ncnc2cn1 [GW281179],20,0,0,12,0,
CCc1ccc(-c2ccc3c(c2)-c2n[nH]cc2S(=O)(=O)N3C)cc1,15,26,0,0,0,
Cc1ccc(NC(=O)Nc2ccc(Cl)cc2)cc1-c1ccc(C(=O)Nc2ccncc2)cc1 [GSK1398472],0,2,5,28,0,
Cc1ccc(-c2nc(Nc3ccncc3)c3ccccc3n2)s1 [GSK189015],12,0,0,21,0,
Cc1c(Cn2c3ccccc3n3c(=O)cc(N4CCOCC4)nc23)cccc1C(F)(F)F [GSK2306394],0,0,0,11,0,
CS(=O)(=O)Cc1ccc(Nc2nccc(-c3c(-c4cccc(NC(=O)C5CCCCC5)c4)nn4ncccc34)n2)cc1 [GSK350559],0,8,15,5,0,
CC[C@@H]1CO[C@H](C(=O)Nc2ccccc2)CN1c1cc(-c2ccc3c(N)n[nH]c3c2)nc(NC)n1 [GSK2376236],19,0,0,0,0,
CCCCc1nn2ncccc2c1-c1ccnc(NC2CC2)n1 [GW684374],14,0,0,0,0,
COc1ccc2cc(-c3nc(-c4ccccc4C(C)C)[nH]c3-c3ccncc3)ccc2c1 [SB-660566],20,0,3,8,74,
COc1cc2ncnc(Nc3cccc(Br)c3)c2cc1OC.Cl [GI230329],13,,,18,0,
Cl.Cl.Cl.N#Cc1ccc(CCNc2nccc(-c3cccc(CN4CCNCC4)c3)n2)cc1 [GSK2137462],14,10,0,9,0,
O=c1cc(N2CCOCC2)nc2n(Cc3cccc(Cl)c3Cl)c3ccccc3n12 [GSK2299009],31,0,0,16,0,
CC(=O)c1c(C)c2cnc(Nc3ccn(C)n3)nc2n(C2CCCC2)c1=O,0,0,0,0,2,

# — paper PMC5540273 (PLoS ONE, 2017)
